High-throughput results (PubChem BioAssay)
hcGAS inh: Primary biochemical luminescence assay for human cyclic GMP-AMP synthase inhibitors. Q8N884. recombinant h-cGAS, ATP depletion, Kinase-Glo luminescence. inhibition, % at 12.5 µM. 290,000 tested, 0.081% active. AID 1259398, 2018
Target sequence (Q8N884 whole entry, looked up): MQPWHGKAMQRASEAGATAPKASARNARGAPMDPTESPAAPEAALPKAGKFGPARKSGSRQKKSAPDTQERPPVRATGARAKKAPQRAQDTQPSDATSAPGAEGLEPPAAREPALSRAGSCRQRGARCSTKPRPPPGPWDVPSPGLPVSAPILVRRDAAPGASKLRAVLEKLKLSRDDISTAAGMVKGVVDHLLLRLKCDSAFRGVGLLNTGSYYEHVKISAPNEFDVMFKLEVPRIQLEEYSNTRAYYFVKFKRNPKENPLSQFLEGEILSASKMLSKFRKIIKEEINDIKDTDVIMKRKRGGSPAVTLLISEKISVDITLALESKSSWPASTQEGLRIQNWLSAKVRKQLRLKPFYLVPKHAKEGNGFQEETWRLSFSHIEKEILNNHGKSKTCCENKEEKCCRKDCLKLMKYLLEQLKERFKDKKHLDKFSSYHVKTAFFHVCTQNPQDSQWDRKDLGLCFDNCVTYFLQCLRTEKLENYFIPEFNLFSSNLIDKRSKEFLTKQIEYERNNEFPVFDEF
NPYLR7 agonist: agonists of mosquito NPYLR7 receptor, primary screen, cell-based, Aedes aegypti, calcium fluorescence, mosquito biting behavior | Aedes aegypti neuropeptide Y-like receptor 7 (NPYLR7) | HEK293T NPYLR7/Galpha15, GCaMP6s calcium fluorescence | activation, % at 10 µM | 270,000 tested, 0.15% active; in the data active = activation above about 40%
mcGAS inh: cyclic GMP-AMP synthase inhibitors, mouse, primary biochemical chemiluminescence. 160,000 tested, 0.15% active. AID 1259399, 2018. recombinant cGAS, Kinase-Glo ATP depletion luminescence. inhibition, % at 12.5 µM. Q8C6L5
Hits are given with their value; n = inactive; x = no result shown; + = active, no number; ! = a repeat was not active. A selection: hits, their analogues and other compounds. The true share with any hit is near 0.3%. Rule as the data show it, unless noted: active = inhibition above about 40%; inactive = the rest.

SMILES	hcGAS inh	NPYLR7 agonist	mcGAS inh
CO[C@@]1(NC(=O)CSCC#N)C(=O)N2C(C(=O)O)=C(CSc3nnnn3C)CSC21 (some centres undefined)	n	49!	x
COc1ccccc1-c1c(C)oc2c3c(ccc2c1=O)OCN(CCc1cccs1)C3	n	n	n
Nc1c(C=C2C=CC(=O)C=C2)c(=O)nc2sc(-c3ccccc3)nn12	n	n	x
O=[N+]([O-])c1cccc(C=Nn2cnc3ccccc32)c1	n	n	n
CC(=O)Oc1c(/C=C(\C#N)C(N)=O)[nH]c2ccccc12	n	51	x
O=C(NCCN1CCCC1)c1cc2n(n1)CCN(Cc1ccccc1C(F)(F)F)C2=O	n	n	n
Nc1c2c(nc3ccccc13)CCCC2	n	n	n
N=C1/C(=C/c2cccs2)C(=O)N=C2SC(c3ccccc3)=NN12	56	n	x
COc1ccccc1-c1cc(C(=O)NCCN2CCCCC2)nc2cc(-c3ccc(Cl)cc3)nn12	n	n	n
CN1C(=S)N(c2ccc3c(c2)CCC3)C(=O)/C1=C/c1ccc(N(C)C)cc1	n	n	n
COc1ccc(C2c3sc(=O)[nH]c3SC3C(=O)NC(=O)C32)cc1 (centres undefined)	n	n	x
CN(Cc1cnc2c(S(C)(=O)=O)cnn2c1)C1CCCc2ccccc21 (centres undefined)	n	n	n
COCCN1C(=O)/C(=C/c2ccc(O)c(OC)c2)SC1=S	n	n	x
O=C(C1CC=CCC1)N1CCc2onc(-c3ccc(C(F)(F)F)cc3)c2C1 (centres undefined)	n	n	n
O=C1CNc2c(c(=O)oc3ccccc23)N1	52	n	x
Oc1c(Br)cc(Br)cc1C=NC1CC1	53	n	x
CC1CCCCC1NC(=O)NC(=O)CSc1nnc(-c2ccccc2F)n1C (centres undefined)	n	n	x
O=c1c2ccccc2oc2ccccc12	n	n	n
O=C(NCC1CCOCC1)c1cccc(OC2CCN(C(=O)C3CC3)CC2)c1	n	n	x
Nc1nc(Cl)cc(NCC2CCc3ccccc3N2)n1 (centres undefined)	n	n	x
O=C1c2cccc3c([N+](=O)[O-])ccc(c23)C(=O)N1c1ccc([N+](=O)[O-])cc1	n	n	n
CCOc1ccc(C2CC(c3cccc(C)c3)=NN2C(=O)CN2CCc3ccccc3C2)cc1 (centres undefined)	n	n	n
CCc1noc(C)c1C(=O)Nc1ccc(Br)cc1Cl	n	n	x
COc1ccc(/C=C2\Oc3c(ccc4c3CN(C3CCS(=O)(=O)C3)CO4)C2=O)cc1 (centres undefined)	n	68	n
CCOC(=O)C1CCN(C(=O)C(C)n2ccsc2=NC(=O)c2cccc(C(F)(F)F)c2)CC1 (centres undefined)	n	n	x
SMILES	hcGAS inh	NPYLR7 agonist	mcGAS inh
FC(F)c1nnc(NCCCn2cccn2)s1	n	n	n
CSc1nc2c(c(=O)[nH]1)C(c1ccc3c(c1)OCO3)C1C(=O)CCCC1=N2 (centres undefined)	n	n	x
COCCNC(=S)NCCc1cc2c(OC)ccc(OC)c2[nH]c1=O	n	n	n
O=C1NC(=O)C(=Cc2cccc(Cl)c2Cl)S1	n	n	x
CC(C)NC[C@H](O)c1ccc(O)c(O)c1	n	85!	n
COC(=O)/C(C#N)=C/c1c(OC)[nH]c2ccccc12	n	n	x
CNN=Cc1cc(Br)cc(Br)c1O	n	n	n
CCN1CCN(c2c(CN(CCOC)C(=O)C3CC3)c(C)nn2-c2ccccc2)CC1	n	n	n
COc1cc(C=C2N=C(C34CC5CC(CC(C5)C3)C4)OC2=O)cc(OC)c1OC	n	n	x
NC(=O)C1CCN(C(=O)CCN(CCc2ccccc2)C(=O)c2cnccn2)CC1	+	n	x
CN1C(=S)N(c2ccc3c(c2)CCC3)C(=O)/C1=C\c1ccncc1	n	41	n
Cc1cccn2c(=O)c(C=C3SC(=S)N(CC(C)C)C3=O)c(N3CC(C)OC(C)C3)nc12 (centres undefined)	n	n	n
Cc1ccccc1/C=C1\Oc2c(ccc3c2CN(C2CCS(=O)(=O)C2)CO3)C1=O (centres undefined)	n	n	n
O=C1NC(=S)SC1=Cc1ccccc1Cl	56	n	x
O[C@@H]1CN(Cc2ccc3c(c2)OCO3)CC[C@H]1c1ccc2c(c1)OCO2	n	n	x
COc1ccc2[nH]c3c(c2c1)CCN(C(=O)c1cc(-c2ccc(Cl)cc2)oc1C)C3c1ccc(COC(C)=O)o1 (centres undefined)	n	n	n
COc1ccc(C=CC(=O)c2ccc(I)cc2)cc1O	n	n	n
Cc1cc(-c2ccccc2)cc2c3ccccc3c3ccccc3[n+]12	41	n	n
COc1cc(NC(=O)c2sc3ccc4ccccc4c3c2Cl)cc(OC)c1	n	n	n
O=C1c2cccc3c(NCC(O)CCl)ccc(c23)C(=O)N1c1ccccc1 (centres undefined)	n	94!	n
Cc1ccnc(SCc2cc(=O)c(OC(=O)COc3ccccc3C)co2)n1	n	n	n
C(=Nn1c(-c2ccccc2)csc1=NCc1ccccc1)c1cccnc1	n	n	x
COCCSc1ncc(-c2cccc(OC)c2)c(C2CCCN(C(=O)c3cc[n+]([O-])cc3)C2)n1 (centres undefined)	n	n	n
CCC(C)N(Cc1ccc(OS(=O)(=O)c2cccc(C(F)(F)F)c2)cc1)C(=O)c1ccc(Br)cc1 (centres undefined)	n	n	n
O[C@@H]1CN(Cc2ccncc2Cl)CC[C@H]1c1ccc2c(c1)OCO2	n	49	x
SMILES	hcGAS inh	NPYLR7 agonist	mcGAS inh
N#Cc1cc(I)c(O)c([N+](=O)[O-])c1	67	n	x
Cc1cc(O)c(C=O)c2c1C(=O)Oc1c(C)c(O)c3c(c1O2)C(O)OC3=O (centres undefined)	42	n	x
CC1(C)OC2c3ccccc3OC3(C)CCC1CC23 (centres undefined)	n	n	x
COc1cc(C=C2C(=O)N(C)C(=O)N(C)C2=O)cc([N+](=O)[O-])c1O	n	n	46
OC1c2ccccc2-c2c3c(cc4c2C1NCC4)OCO3 (centres undefined)	42	n	44
Cc1[nH]c(=O)sc1S(=O)(=O)N1CCCC1C(=O)NCc1ccsc1 (centres undefined)	n	n	n
O=C(CCl)Nc1ccc(Cl)cc1[N+](=O)[O-]	n	n	n
O=C(NCCN1CCCCC1)c1cc2n(n1)CCN(Cc1cccc(C(F)(F)F)c1)C2=O	n	n	47
CC(C)(C)c1ccc(OCc2ccc(-c3nnco3)cc2)cc1	n	n	x
O=c1oc(/C=C/c2ccco2)nc2ccc(Br)cc12	n	n	45
Cc1sc(=NC(=O)c2cccc(C(F)(F)F)c2)n(C(C)C(=O)NC2CC2)c1C (centres undefined)	184	n	x
Cc1ccc2nc(Cn3cc(C(F)(F)F)cc(Cl)c3=O)cc(=O)n2c1	n	n	x
O=C(O)CN1C(=O)/C(=C\c2cc([N+](=O)[O-])cc(Br)c2O)SC1=S	51	81	67
COc1ccc(/C=C2/SC(=S)N(CC(=O)O)C2=O)cc1OC	n	n	n
Cc1noc(-c2cccnc2)c1C(=O)NCc1ccccc1Cl	n	n	n
CC(=O)O[C@@H]1CC[C@@]2(C)C(CC[C@]3(C)C2CC=C2C4CC(C)(C)CC[C@]4(C(=O)O)CC[C@]23C)C1(C)C (some centres undefined)	n	x	n
COc1ccccc1-c1cc(C(=O)NCCN2CCCC2)n2nc(-c3ccc(Cl)cc3)cc2n1	n	n	44!
Cc1ccccc1N1C(=O)CSC1c1ccc(NC(=O)c2ccc([N+](=O)[O-])cc2Cl)cc1 (centres undefined)	n	n	n
